# Reference: the supplement of paper PMC9135407
# Several values for one entry are separate records, joined by “and”; a condition that tells them apart may be missing. Equal values may be shown once. Where a name gives a salt, the structure may show the parent alone. The whole screen tested about 5,800 compounds, of which about 620 (11%) showed activity. Only a selection was taken, and actives are over-represented in it overall. A number with no mark means an inactive call.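 The calls were made as follows: active = score above a cut-off or among the top three wells of a plate; in these data no inactive exceeds 0.85.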
# System: primary human hepatic stellate cells (donor 1)
# Experiment: scaled lipid accumulation score (0 = DMSO-like, 1 = nortriptyline-like); higher = stronger HSC inactivation (lipid re-accumulation), active = hit call of the paper
# Conditions: 48 h
# [1] = library stock concentration: 80 uM
# [2] = library stock concentration: 400 uM
# [3] = library stock concentration: 2 mM
# [4] = library stock concentration: 10 mM
# [5] = library stock concentration: 3.33 mM
# [6] = library stock concentration: 4.7 mM
# [7] = library stock concentration: 1 mM
smiles,measurement,setting,value
CC(C)c1nn(-c2c(Cl)cccc2Cl)c2nc(Cc3ccc(OCCO)cc3)[nH]c(=O)c12,scaled lipid accumulation score,[1],0.074
same,scaled lipid accumulation score,[2],0.071
same,scaled lipid accumulation score,[3],0.275
same,scaled lipid accumulation score,[4],0.136
O=[N+]([O-])c1ccccc1S(=O)(=O)NCC1CCC(CNCC2CCc3ccccc3C2)CC1 (stereo not given) [NTNCB hydrochloride],scaled lipid accumulation score,[4],0.622
NC(=O)N/N=C/c1ccc(Oc2ccc(F)cc2)cc1,scaled lipid accumulation score,[4],0.015
C#C[C@]1(O)CC[C@H]2[C@@H]3CCc4cc(O)ccc4[C@H]3CC[C@@]21C [Ethinyl Estradiol],scaled lipid accumulation score,[5],≤ 0
same,scaled lipid accumulation score,[4],0.277
C#C[C@]1(O)CC[C@H]2[C@@H]3CCC4=Cc5oncc5C[C@]4(C)[C@H]3CC[C@@]21C,scaled lipid accumulation score,[4],0.336
C#C[C@]1(O)CC[C@H]2[C@@H]3CCc4cc(O)ccc4[C@H]3CC[C@@]21C,scaled lipid accumulation score,[4],0.186
C#C[C@]1(O)CC[C@H]2[C@@H]3CCc4cc(O)ccc4[C@H]3CC[C@@]21C [Ethinyl estradiol],scaled lipid accumulation score,library stock concentration: 6.7 mM,0.516
same,scaled lipid accumulation score,[4],≤ 0
C#C[C@]1(O)CC[C@H]2[C@@H]3CCC4=Cc5oncc5CC4(C)[C@H]3CCC21C (stereo not given in full) [Danazol],scaled lipid accumulation score,[4],0.915 (active)
C#C[C@]1(O)CC[C@H]2[C@@H]3CCC4=Cc5oncc5C[C@]4(C)[C@H]3CC[C@@]21C [Danazol],scaled lipid accumulation score,,0.447
same,scaled lipid accumulation score,library stock concentration: 5.9 mM,0.204 and 0.103
same,scaled lipid accumulation score,[4],≤ 0
CC(C)NCCN(C(C)C)S(=O)(=O)c1ccc(Cl)cc1Cl,scaled lipid accumulation score,[4],0.722
CCCCc1oc2ccccc2c1C(=O)c1cc(I)c(OCCN(CC)CC)c(I)c1 [Amiodarone hydrochloride],scaled lipid accumulation score,,0.445
same,scaled lipid accumulation score,library stock concentration: 2.9 mM,0.417
CCc1oc2ccccc2c1C(=O)c1cc(Br)c(O)c(Br)c1,scaled lipid accumulation score,[4],≤ 0
CCCCc1oc2ccc(NS(C)(=O)=O)cc2c1C(=O)c1ccc(OCCCN(CCCC)CCCC)cc1 [Dronedarone HCl],scaled lipid accumulation score,[5],0.642
same,scaled lipid accumulation score,[4],0.263
CCCCc1oc2ccccc2c1C(=O)c1cc(I)c(OCCN(CC)CC)c(I)c1.Cl [Amiodarone hydrochloride],scaled lipid accumulation score,[4],1.04 (active)
CCCCc1oc2ccccc2c1C(=O)c1cc(I)c(OCCN(CC)CC)c(I)c1 [Amiodarone],scaled lipid accumulation score,library stock concentration: 3.1 mM,0.438
CCCCc1oc2ccccc2c1C(=O)c1cc(I)c(OCCN(CC)CC)c(I)c1,scaled lipid accumulation score,library stock concentration: 7.3 mM,0.281
same,scaled lipid accumulation score,library stock concentration: 9.5 mM,1.34 (active)
CCc1oc2ccccc2c1C(=O)c1cc(Br)c(O)c(Br)c1 [Benzbromarone],scaled lipid accumulation score,,0.013
same,scaled lipid accumulation score,[5],≤ 0
same,scaled lipid accumulation score,[6],≤ 0
same,scaled lipid accumulation score,[4],≤ -0.001
CCCCc1oc2ccccc2c1C(=O)c1cc(I)c(OCCN(CC)CC)c(I)c1 [Amiodarone HCl],scaled lipid accumulation score,[5],0.394
CCCCc1oc2ccccc2c1C(=O)c1cc(I)c(OCCN(CC)CC)c(I)c1.Cl [Amiodarone HCl],scaled lipid accumulation score,[4],1.27 (active)
CCCCc1cc2ccccc2c(OCCN(C)C)n1 [Dimethisoquin hydrochloride],scaled lipid accumulation score,,0.71
NC(=O)c1cc[n+](CC2=C(C(=O)O)N3C(=O)[C@@H](NC(=O)C(c4ccccc4)S(=O)(=O)[O-])[C@H]3SC2)cc1 (stereo not given in full) [Cefsulodin sodium salt hydrate],scaled lipid accumulation score,[4],0.04
NC(=O)c1ccc2nc(-c3ccc(Oc4ccc(Cl)cc4)cc3)[nH]c2c1 [Chk2 Inhibitor II],scaled lipid accumulation score,[5],≤ 0
CCCCCCCCCCCCC/C=C/[C@@H](O)[C@H](CO)NCCCCCCCC [C-8 Ceramine],scaled lipid accumulation score,[7],0.054
CCCCCCCCCCCCC/C=C/[C@@H](O)[C@H](CO)NCCCCCCCC [C8 Ceramine],scaled lipid accumulation score,[7],0.067
CCCCCC(O)C=CC1C(O)CC(O)C1CC=CCCCCOC (stereo not drawn) [Prostaglandin F2.alpha. Alcohol methyl ether],scaled lipid accumulation score,[7],≤ 0
Cc1nc2c(-c3cnc(N)nc3)nc(N3CCOCC3)nc2n1C(C)C,scaled lipid accumulation score,[5],0.019
same,scaled lipid accumulation score,[4],≤ -0.001
"Nc1ccc2c3c(cccc13)C(=O)NC2=O [4-Amino-1,8-naphthalimide] [listing 1 of 2 here]",scaled lipid accumulation score,library stock concentration: 23.6 mM,0.762
O=C1NC(=O)C(c2c[nH]c3ccccc23)=C1c1c[nH]c2ccccc12 [Bisindolylmaleimide IV],scaled lipid accumulation score,[7],≤ 0
same,scaled lipid accumulation score,[5],0.045
"Nc1ccc2c3c(cccc13)C(=O)NC2=O [4-Amino-1,8-naphthalimide] [listing 2 of 2 here]",scaled lipid accumulation score,[4],0.886 (active)
CC(C)C[C@H](NP(=O)(O)O[C@@H]1O[C@@H](C)[C@H](O)[C@@H](O)[C@H]1O)C(=O)N[C@@H](Cc1c[nH]c2ccccc12)C(=O)O [Phosphoramidon Disodium Salt],scaled lipid accumulation score,[5],≤ -0.009
same,scaled lipid accumulation score,[4],≤ 0
Cc1cc(CN2CCN(c3c(Br)cnc4[nH]c(-c5ccc(N6CCN(C)CC6)cc5)nc34)CC2)no1,scaled lipid accumulation score,[5],0.857 (active)
Cc1cc(CN2CCN(c3c(Br)cnc4nc(-c5ccc(N6CCN(C)CC6)cc5)[nH]c34)CC2)no1,scaled lipid accumulation score,[4],0.471
CC(=O)c1ccc(S(=O)(=O)NC(=O)NC2CCCCC2)cc1 [Acetohexamide],scaled lipid accumulation score,,≤ 0
same,scaled lipid accumulation score,library stock concentration: 6.2 mM,≤ 0
same,scaled lipid accumulation score,[4],0.116
O=C(Nc1ccc(I)cc1)NC1CCCCC1,scaled lipid accumulation score,[4],0.938 (active)
O=C(Nc1ccccc1)Nc1ccc(-c2ccc(C(=O)[C@@H]3CCC[C@H]3C(=O)O)cc2)cc1,scaled lipid accumulation score,[5],≤ 0
same,scaled lipid accumulation score,[4],≤ 0
CCCCCC/C=C\CCCCCCCC(=O)OCC [Palmitoleic Acid ethyl ester],scaled lipid accumulation score,[7],≤ 0
COc1ccc(CCn2nnnc2C2(c3ccc(C)cc3)CC2)cc1 [Mephetyl tetrazole],scaled lipid accumulation score,[4],≤ -0.07
COC(=O)C(C)c1ccc(C(=O)c2cccs2)cc1 (stereo not given) [Suprofen methyl ester],scaled lipid accumulation score,[4],≤ 0
CN1CCN(CC(=O)N2c3ccccc3C(=O)Nc3cccnc32)CC1 [Pirenzepine hydrochloride],scaled lipid accumulation score,[6],≤ 0
same,scaled lipid accumulation score,[4],≤ 0
COC(=O)c1ccc2c(c1)NC(=O)C2=C(Nc1ccc(N(C)C(=O)CN2CCN(C)CC2)cc1)c1ccccc1,scaled lipid accumulation score,[4],0.976 (active)
Cc1scc2c1N(C(=O)CN1CCN(C)CC1)c1ccccc1NC2=O [Telenzepine hydrochloride],scaled lipid accumulation score,[4],0.084
"COC(=O)c1ccc2c(c1)NC(=O)/C2=C(\Nc1ccc(N(C)C(=O)CN2CCN(C)CC2)cc1)c1ccccc1 [Intedanib  (BIBF 1120, Vargatef) (2 mM)]",scaled lipid accumulation score,[3],0.838
COC(=O)c1ccc2c(c1)NC(=O)C2=C(Nc1ccc(N(C)C(=O)CN2CCN(C)CC2)cc1)c1ccccc1 [Nintedanib (BIBF 1120)],scaled lipid accumulation score,[5],1.2 (active)
same,scaled lipid accumulation score,[4],1.33 (active)
Cc1scc2c1N(C(=O)CN1CCN(C)CC1)c1ccccc1NC2=O [Telenzepine dihydrochloride],scaled lipid accumulation score,,≤ 0
same,scaled lipid accumulation score,[4],0.052 and 0.027
CN1CCN(CC(=O)N2c3ccccc3C(=O)Nc3cccnc32)CC1 [Pirenzepine 2HCl],scaled lipid accumulation score,library stock concentration: 5.7 mM,≤ -0.006
"COC(=O)c1ccc2c(c1)NC(=O)/C2=C(\Nc1ccc(N(C)C(=O)CN2CCN(C)CC2)cc1)c1ccccc1 [Intedanib (BIBF 1120, Vargatef) (0.4 mM)]",scaled lipid accumulation score,[2],0.323
COC(=O)c1ccc2c(C(=Nc3ccc(N(C)C(=O)CN4CCN(C)CC4)cc3)c3ccccc3)c(O)[nH]c2c1,scaled lipid accumulation score,[1],0.316
same,scaled lipid accumulation score,[2],0.522
same,scaled lipid accumulation score,[3],0.258
Cc1scc2c1N(C(=O)CN1CCN(C)CC1)c1ccccc1NC2=O [Telenzepine 2HCl],scaled lipid accumulation score,library stock concentration: 5.4 mM,0.006
"COC(=O)c1ccc2c(c1)NC(=O)/C2=C(\Nc1ccc(N(C)C(=O)CN2CCN(C)CC2)cc1)c1ccccc1 [Intedanib (BIBF 1120, Vargatef) (10 mM)]",scaled lipid accumulation score,[4],1.51 (active)
CN1CCN(CC(=O)N2c3ccccc3C(=O)Nc3cccnc32)CC1 [Pirenzepine dihydrochloride],scaled lipid accumulation score,,≤ 0
same,scaled lipid accumulation score,[4],≤ 0
